Assay outcomes (PubChem)
hERG WT inh: KCNH2 (human, wildtype) channel inhibition | Q12809 | U2OS, BacMam KCNH2, thallium flux FluxOr; stronger effect = lower value | activity change, % at 1.84 µM | 340,000 tested, 0.37% active | AID 720551;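 active = maximum activity change below -70%; inconclusive = maximum activity change between -70% and -50%; inactive = maximum activity change above -50%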
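U2OS cells were transduced with wild-type KCNH2 virus (2.03 x 10^8 / mL) for 4 h at room temperature, then cultured overnight at 37 C. Thallium flux was read with FluxOr dye. Rate constants were normalized to DMSO controls.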
Rango complex inh: prevents formation of the Rango-importin beta complex; Rango CFP/YFP FRET sensor + importin beta, 45 min; Q14974; 340,000 tested, 0.031% active; Potency, µM (top dose mostly 92.2 µM); note: nearly all actives have a fitted effect of over 15% in size
Target sequence (Q14974 whole entry, looked up): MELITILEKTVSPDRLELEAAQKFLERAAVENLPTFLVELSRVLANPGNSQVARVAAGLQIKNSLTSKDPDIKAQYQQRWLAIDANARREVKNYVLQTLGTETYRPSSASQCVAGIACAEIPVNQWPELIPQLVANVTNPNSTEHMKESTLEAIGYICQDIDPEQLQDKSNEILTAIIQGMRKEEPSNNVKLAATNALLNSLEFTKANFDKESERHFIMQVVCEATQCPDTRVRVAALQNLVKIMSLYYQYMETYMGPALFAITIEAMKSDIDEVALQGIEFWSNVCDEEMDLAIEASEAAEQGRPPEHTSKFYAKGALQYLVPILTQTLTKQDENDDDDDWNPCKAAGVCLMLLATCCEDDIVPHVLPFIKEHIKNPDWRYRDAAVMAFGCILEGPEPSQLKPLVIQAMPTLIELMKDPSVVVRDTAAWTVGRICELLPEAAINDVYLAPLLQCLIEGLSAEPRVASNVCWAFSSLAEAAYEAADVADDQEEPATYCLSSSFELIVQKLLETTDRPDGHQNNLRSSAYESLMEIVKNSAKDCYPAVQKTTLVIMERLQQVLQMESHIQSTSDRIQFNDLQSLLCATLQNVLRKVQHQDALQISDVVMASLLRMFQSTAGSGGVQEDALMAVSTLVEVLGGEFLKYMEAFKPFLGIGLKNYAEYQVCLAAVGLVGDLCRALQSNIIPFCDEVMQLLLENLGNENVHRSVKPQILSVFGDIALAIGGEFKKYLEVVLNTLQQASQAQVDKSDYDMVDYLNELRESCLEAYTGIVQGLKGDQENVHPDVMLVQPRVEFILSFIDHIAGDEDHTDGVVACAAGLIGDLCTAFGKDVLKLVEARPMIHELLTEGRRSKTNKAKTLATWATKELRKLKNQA
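FRET biosensor Rango (snurportin 1 IBB between N-terminal EYFP and C-terminal Cerulean), 50 nM in PBS/1 mM DTT/0.02% Tween-20/0.1% BSA, preincubated 5 min RT with compound; 0.125 microM importin beta added, 45 min RT, CFP/YFP FRET ratio read.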
KCNH2 3.1 block: blocks the human KCNH2 3.1 channel isoform. AID 720553. U2OS KCNH2 3.1, thallium flux FluxOr; stronger effect = lower value. 340,000 tested, 0.95% active. activity change, % (tested at about 1.8 µM);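 active = maximum activity change below -70%; inconclusive = maximum activity change from -70% to -50%; inactive = maximum activity change above -50%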;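 note: thallium influx rate constant from kinetic fluorescence after stimulation buffer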
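Thallium flux read-out: FluxOr dye with Red40 quencher in HBSS/HEPES, 45 min at RT. Rate constants from kinetic reads were normalized to positive and negative DMSO controls. Cells: U2OS virally expressing the 3.1 isoform.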
Rango release inh: prevents RanGTP from dissociating the Rango-importin beta complex; 340,000 tested, 0.071% active; O95149+P62826; AID 540253; Potency, µM (titrated, usually from 46.1 µM); Biochemical FRET Rango-importin beta, RanGTP-induced dissociation; note: nearly all actives have a fitted effect of over 45% in size
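Recombinant Rango FRET biosensor (EYFP–snurportin 1 IBB–cerulean CFP10) at 0.1 uM premixed with 0.25 uM importin beta in PBS, 1 mM DTT, 0.02% Tween-20, 0.1% BSA. Compound added 5 min; RanGTP-RCC1 (0.6 uM Ran, 2 mM GTP, 0.2 uM RCC1) then triggers release, read at 45 min.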
Large screens that a line does not name were inactive; [ ] = remark or other dose. Sampled rows, rich in hits. Any-hit rate of the full collection: about 1.3%. Unless noted, calls come from the whole dose curve.

CN1CCN(C(=O)c2cnn(-c3ccccc3)c2NC(=O)c2ccccc2)CC1	Rango complex inh inconclusive
O=C(CSc1ccccc1)Nc1ccc2c(c1)C(=O)NC2=O	none
CCCNC(=O)CSc1nnc(C)s1	none
CCN(C(=O)c1ccc(=O)n(C)n1)c1c(N)n(Cc2ccccc2)c(=O)[nH]c1=O	KCNH2 3.1 block -92
COCCN1Cc2cccc(C(=O)Nc3ccc(-c4nc5ccccc5[nH]4)cc3)c2C1=O	Rango release inh inconclusive
O=[N+]([O-])c1cccc(OCCCN2CCC(Cc3ccccc3)CC2)c1	hERG WT inh -85.6, KCNH2 3.1 block -88.0
CCOC(=O)C1(CCCc2ccccc2)CCN(Cc2cn(CC)nc2C)CC1	KCNH2 3.1 block -93
Cc1ccc(CCNC(=O)c2cc(-c3ccncc3)nc3ccccc23)cc1	KCNH2 3.1 block -112
O=C(O)c1cc(N=Cc2c(O)c3ccccc3oc2=O)ccc1O	Rango complex inh inconclusive, Rango release inh inconclusive
COc1ccccc1NC(=O)COC(=O)/C=C/c1ccc(OC)c(OC)c1	none
O=[N+]([O-])c1ccc(N2CCN(Cc3ccccc3)CC2)nc1	none
Cc1cc(NC(=O)CN2CCN(C/C=C/c3ccccc3)CC2)c([N+](=O)[O-])cc1C	KCNH2 3.1 block -92
CC(C)CC1C(=O)N(Cc2cn(CCC3OCCO3)nn2)CCS(=O)(=O)N1Cc1ccc(-c2ccc(Cl)c(Cl)c2)cc1 (centres undefined)	none (no result: Rango complex inh, Rango release inh)
CC1(c2ccccc2)NC(=O)N(CC(=O)N(CC(=O)Nc2ccccc2C(F)(F)F)Cc2ccco2)C1=O (centres undefined)	none
N#CC(C#N)=C1C=C2C=C(N3CCCCC3)CCC2CC1 (centres undefined)	hERG WT inh inconclusive, Rango complex inh inconclusive, KCNH2 3.1 block -89, Rango release inh inconclusive
COc1ccc(C(=O)N2CCCC(Nc3ccc(C)c(C)c3)C2)c(OC)n1 (centres undefined)	none
CCCc1ccc2oc(C(=O)N3CCN(c4cnccn4)CC3)c(C)c2c1	none
O=c1cc2c(nn1Cc1ccc(Cl)cc1)-c1ccccc1CC2	KCNH2 3.1 block -95
CC1CCN(C(=O)CCCC(=O)N2CCC(C)CC2)CC1	hERG WT inh -71
CCOc1ccc(CCNC(=O)c2cccs2)cc1OCC	KCNH2 3.1 block -86.3
CCCCN(C(=O)COC(=O)C1(c2ccccc2)CC1)c1c(N)n(CCC)c(=O)[nH]c1=O	none (no result: Rango complex inh, Rango release inh)
CCc1cc2c3c(c(=O)oc2cc1OCC(=O)OC)CCCC3	KCNH2 3.1 block -100
Cc1ccc(CCNC(=O)c2nnc(CS(=O)(=O)c3ccccc3)o2)cc1	none
CCN(c1ccccc1)S(=O)(=O)c1ccc(N2CCN(c3ccccc3O)CC2)nc1	none
CCCCCCCCOC(=O)c1c(CSC(=N)N)n(C)c2cc(Br)c(OC(C)=O)cc12	hERG WT inh -95, KCNH2 3.1 block -102
COc1ccc(CCNC(=S)NNC(=O)c2c(Br)c(C)nn2C)cc1OC	KCNH2 3.1 block -75
COCC1CCN(Cc2cn(C)nc2-c2cccc(Cl)c2)C1 (centres undefined)	none
COc1ccc(CC(=O)NCc2nn(-c3ccccc3)nc2C)cc1OC	KCNH2 3.1 block -180
N#CCC(=O)Nc1ccc(C(=O)OCC(=O)Nc2ccccc2Sc2ccccc2)cc1	none
CCOC(=O)C1(Cc2ccccc2)CCN(C2Cc3ccccc3C2)CC1	KCNH2 3.1 block -86
Cc1c(-c2ccccc2)[nH]n2c(=O)c3c(nc12)CCCC3	KCNH2 3.1 block -92
CCN(CC)C(=O)CSc1nc2c(sc(=S)n2-c2ccccc2)c(=O)n1Cc1ccco1	KCNH2 3.1 block -78
C=CCn1c2ccccc2c(=O)c2cc(C#Cc3cc(OC)cc(OC)c3)ccc21	Rango complex inh inconclusive, KCNH2 3.1 block -97, Rango release inh inconclusive
CCOC(=O)c1ccc(S(=O)(=O)NCCNCc2ccccc2)cc1	KCNH2 3.1 block inconclusive
COc1ccc(OCC(=O)Nc2cccc(S(=O)(=O)N(C)c3ccccc3)c2)c([N+](=O)[O-])c1	none
Cc1ccc(C(=O)N/C(=C\c2cccs2)C(=O)NCCCn2ccnc2)cc1C	hERG WT inh -75.5, KCNH2 3.1 block inconclusive
Cc1ccc(C(=O)NC(=S)N2CC(C)OC(C)C2)cc1[N+](=O)[O-] (centres undefined)	KCNH2 3.1 block -91.0
Cc1cnc(C)c(N2CCN(Cc3cn(C)nc3-c3cccc(Cl)c3)CC2)n1	KCNH2 3.1 block -115
Cc1cccc(-n2ncc3c(NCc4cccnc4)ncnc32)c1	KCNH2 3.1 block -102
O=C(c1cn(CC2CCCCC2)nn1)N1CCN(c2ccc(F)cc2)CC1	none
CN(CC1CCN(CCc2cccc(C(F)(F)F)c2)CC1)C(=O)c1ccccc1	none
Cc1cccc(Nc2nnc(SC/C(O)=C(\C#N)c3nc4ccccc4[nH]3)s2)c1C	Rango release inh inconclusive
COc1ccc(Nc2cc(C)c3cc([N+](=O)[O-])ccc3n2)cc1	KCNH2 3.1 block -99, Rango release inh inconclusive
O=C(NCCN1CCN(C(=O)c2ccc([N+](=O)[O-])cc2)CC1)C(=O)NCc1ccccc1	KCNH2 3.1 block -80
CC1(C)CC(=O)C2=C(C1)N=C1SCCC(=O)N1C2c1ccccc1 (centres undefined)	KCNH2 3.1 block -71
Cc1cc(NC(=O)CN2CCC(n3nnc4cc(C(F)(F)F)ccc43)CC2)no1	none
Cc1cccc(NC(=O)c2ccco2)c1C	Rango complex inh inconclusive
CC(=O)N(/N=C1\Sc2ccccc2C1=O)c1ccc(C)cc1C	none (no result: KCNH2 3.1 block)
CCOC(=O)N1CCN(CC(O)COc2ccc(-c3ccccc3)cc2)CC1 (centres undefined)	none
CCOC(=O)Cc1cc(=O)[nH]n(-c2ccccc2)c1=O	none
O=C(NCCCn1ccnc1)c1cc(-c2ccc(Cl)cc2)nc2ccccc12	hERG WT inh -79, KCNH2 3.1 block -82
COc1ccc(CN2CCN(CCSc3ccc(C)cc3)CC2)c(OC)c1OC	KCNH2 3.1 block -77
Cc1cc(C)cc(NC(=O)COC(=O)CCCC2=NS(=O)(=O)c3ccccc3N2)c1	hERG WT inh -110
COc1cccc(-c2sc3ccccc3c2-c2ccc(OCCN3CCCCC3)cc2)c1	KCNH2 3.1 block -75.5
Cc1noc(NS(=O)(=O)c2ccc(NC(=O)/C=C/c3ccccc3)cc2)c1C	none
Cc1ccc2c(CN3CCCCC3)cc(=O)oc2c1	none
Cc1ccc(C(=O)N/C(=C\c2cccs2)C(=O)NCCCn2ccnc2)cc1	hERG WT inh -180.8, KCNH2 3.1 block -99.2
O=C(/C=C\c1ccccc1)Nc1ccc(NC(=O)c2ccco2)cc1	KCNH2 3.1 block -80.3
CCCNC(=O)c1ccc(N2CCC3(CC2)CC(c2ccccc2)=NO3)c(NC(=O)c2cccc(OC)c2)c1	hERG WT inh -92, KCNH2 3.1 block -97
CCCNC(=O)c1ccc(N2CCC3(CC2)CC(c2cccc(Br)c2)=NO3)c(NC(=O)c2c(Cl)cccc2Cl)c1	none
Cc1cc(OCCCCCN2CCCC2)ccc1Cl	KCNH2 3.1 block -86
O=C(CCC1CCCC1)NNC(=O)c1cc2ccccc2cc1O	Rango complex inh inconclusive, Rango release inh 18µM
